Laboratory results taken from the supplement of paper PMC10849652.
Of roughly 7,900 targets only a part is listed; those with a hit were picked by preference. About 0.6% of all pairs of compound and target were hits.

Columns and labels:
Assay in all cases: log2 fold change, soluble protein after heating vs DMSO (PISA); higher = thermal stabilisation; K562 cells, 10 uM, 30 min; active = over 0.2 and 3.5 SD of the protein, either way, in both replicates (recomputed)
erlotinib = compound: C#Cc1cccc(Nc2ncnc3cc(OCCOC)c(OCCOC)cc23)c1 [erlotinib]
In short: (§1)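 Quantification of soluble protein used TMTpro 16plex LC-MS/MS, with channel sums equalised. Samples were the supernatant after 21,000xg for 90 min of pooled aliquots from K562 cells (2×10^6 cells/mL) treated with 10 μM compound for 30 min, heated for 3 min over 48°C-58°C, and extracted in PBS with 0.5% NP-40 at 4°C. Values, from duplicates, describe thermal stability against control samples on a log2 fold-change scale.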

[1] = compound: C/C(=N\NC(=O)C1=CC(=CC=C1)S(=O)(=O)N2CCOCC2)/C3=C(C=CC(=C3)Cl)O
In short: as §1

[2] = compound: C1=CC(=C(C=C1Cl)C2=NC3=NC=CN=C3C(=N2)NC4=CC=NC=C4)F
In short: as §1

[3] = compound: C1=CC(=CC=C1C2=NC3=C(N2)C=C(C=C3)C(=O)N)OC4=CC=C(C=C4)Cl
In short: as §1

[4] = compound: C1=CC2=C(C=CC(=C2)/C=C\3/C(=O)NC(=NCC4=CC=CS4)S3)N=C1
In short: as §1

[5] = compound: C1=CC2=NC=CN=C2C=C1/C=C/3\C(=O)NC(=O)S3
In short: as §1

[6] = compound: C1=CC=C(C=C1)C2=NC(=C(N2)C3=CC=NC=C3)C4=CC(=C(C=C4)Cl)O
In short: as §1

[7] = compound: C1=CC=C2C(=C1)C3=NNC4=CC=CC(=C43)C2=O
In short: as §1

[8] = compound: C1CCN(C1)C(=O)NC2=CC=CC(=C2)NC3=NC=C(C(=N3)NCCC4=CN=CN4)Br
In short: as §1

[9] = compound: C1CN(CCC1(CC2=CC=C(C=C2)Cl)N)C3=NC=NC4=C3C=CN4
In short: as §1

IRAK-1-4 Inhibitor I = compound: C1COCCN1CCN2C3=CC=CC=C3N=C2NC(=O)C4=CC(=CC=C4)[N+](=O)[O-] [IRAK-1-4 Inhibitor I]
In short: as §1

ibrutinib = compound: C=CC(=O)N1CCC[C@@H](n2nc(-c3ccc(Oc4ccccc4)cc3)c3c(N)ncnc32)C1 [ibrutinib]
In short: as §1

[10] = compound: CC(=O)c1cnc2ccc(-c3cc(Cl)c(O)c(Cl)c3)nc2c1N[C@H]1CC[C@H](CN(C)C)CC1
In short: as §1

ralimetinib = compound: CC(C)(C)Cn1c(N)nc2ccc(-c3[nH]c(C(C)(C)C)nc3-c3ccc(F)cc3)nc21 [ralimetinib]
In short: as §1

[11] = compound: CC(C)(O)CC(=O)NCCn1ccc2ncnc(Nc3ccc(Oc4cccc(C(F)(F)F)c4)c(Cl)c3)c21
In short: as §1

[12] = compound: CC(C)C1=C2N=C(C=C(N2N=C1)NCC3=CC=CC=C3)NCCCCCCN
In short: as §1

[13] = compound: CC(C)C[C@@H](C=O)NC(=O)[C@H](CC(C)C)NC(=O)[C@H](CC(C)C)NC(=O)OCc1ccccc1
In short: as §1

pinometostat = compound: CC(C)N(C[C@H]1O[C@@H](n2cnc3c(N)ncnc32)[C@H](O)[C@@H]1O)[C@H]1C[C@@H](CCc2nc3cc(C(C)(C)C)ccc3[nH]2)C1 [pinometostat]
In short: as §1

[14] = compound: CC1=C(C(CC(=O)N1)C2=CC=C(C=C2)C(F)(F)F)C(=O)NC3=C(C=C4C(=C3)C=NN4)F
In short: as §1

[15] = compound: CC1=C(C2=C(C=C1)C(=O)C3=CC=CC=C3N2CCCN)C
In short: as §1

Measured: log2 fold change

NANS (UniProt Q9NR45)
UniProt Q9NR45, sequence (Q9NR45 whole entry, looked up): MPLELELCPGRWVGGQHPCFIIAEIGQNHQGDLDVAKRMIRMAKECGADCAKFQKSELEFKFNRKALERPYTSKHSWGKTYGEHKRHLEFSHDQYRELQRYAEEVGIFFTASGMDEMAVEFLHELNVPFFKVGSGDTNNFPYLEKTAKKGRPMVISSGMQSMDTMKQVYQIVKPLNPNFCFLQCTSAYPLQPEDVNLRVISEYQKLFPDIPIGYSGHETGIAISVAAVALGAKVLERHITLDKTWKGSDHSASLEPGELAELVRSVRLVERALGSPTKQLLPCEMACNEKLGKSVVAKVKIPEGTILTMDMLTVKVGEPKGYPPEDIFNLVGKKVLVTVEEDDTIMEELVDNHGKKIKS
inactive: erlotinib -0.016 | [1] 0.031 | [2] 0.066 | [3] -0.022 | [4] 0.028 | [5] 0.023 | [6] 0.036 | [7] 0.02 | [8] 0.016 | [9] 0.022 | IRAK-1-4 Inhibitor I 0.091 | ibrutinib -0.034 | [10] -0.01 | ralimetinib 0.015 | [11] -0.043 | [12] -0.006 | [13] -0.036 | pinometostat 0 | [14] 0.033 | [15] 0.065

MNAT1 (UniProt P51948)
UniProt P51948, sequence (P51948 whole entry, looked up): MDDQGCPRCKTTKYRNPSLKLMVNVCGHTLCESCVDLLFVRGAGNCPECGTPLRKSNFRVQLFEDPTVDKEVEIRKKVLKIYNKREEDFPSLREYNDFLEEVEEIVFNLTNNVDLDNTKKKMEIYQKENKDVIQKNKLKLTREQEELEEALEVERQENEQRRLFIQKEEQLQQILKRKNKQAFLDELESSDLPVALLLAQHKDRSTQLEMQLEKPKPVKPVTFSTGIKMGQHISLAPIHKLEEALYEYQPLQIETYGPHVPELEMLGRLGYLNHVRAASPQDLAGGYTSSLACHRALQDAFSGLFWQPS
inactive: erlotinib 0.01 | [1] 0.04 | [2] -0.066 | [3] 0.012 | [4] -0.012 | [5] 0.008 | [6] 0.002 | [7] -0.002 | [8] -0.067 | [9] -0.01 | IRAK-1-4 Inhibitor I 0.025 | ibrutinib 0.03 | ralimetinib -0.044 | [11] 0.024 | [12] 0.062 | [13] -0.028 | pinometostat 0.022 | [14] -0.016 | [15] -0.027
active: [10] -0.221

OPA1 isoform 2 (UniProt O60313)
UniProt O60313, sequence (O60313 whole entry, looked up): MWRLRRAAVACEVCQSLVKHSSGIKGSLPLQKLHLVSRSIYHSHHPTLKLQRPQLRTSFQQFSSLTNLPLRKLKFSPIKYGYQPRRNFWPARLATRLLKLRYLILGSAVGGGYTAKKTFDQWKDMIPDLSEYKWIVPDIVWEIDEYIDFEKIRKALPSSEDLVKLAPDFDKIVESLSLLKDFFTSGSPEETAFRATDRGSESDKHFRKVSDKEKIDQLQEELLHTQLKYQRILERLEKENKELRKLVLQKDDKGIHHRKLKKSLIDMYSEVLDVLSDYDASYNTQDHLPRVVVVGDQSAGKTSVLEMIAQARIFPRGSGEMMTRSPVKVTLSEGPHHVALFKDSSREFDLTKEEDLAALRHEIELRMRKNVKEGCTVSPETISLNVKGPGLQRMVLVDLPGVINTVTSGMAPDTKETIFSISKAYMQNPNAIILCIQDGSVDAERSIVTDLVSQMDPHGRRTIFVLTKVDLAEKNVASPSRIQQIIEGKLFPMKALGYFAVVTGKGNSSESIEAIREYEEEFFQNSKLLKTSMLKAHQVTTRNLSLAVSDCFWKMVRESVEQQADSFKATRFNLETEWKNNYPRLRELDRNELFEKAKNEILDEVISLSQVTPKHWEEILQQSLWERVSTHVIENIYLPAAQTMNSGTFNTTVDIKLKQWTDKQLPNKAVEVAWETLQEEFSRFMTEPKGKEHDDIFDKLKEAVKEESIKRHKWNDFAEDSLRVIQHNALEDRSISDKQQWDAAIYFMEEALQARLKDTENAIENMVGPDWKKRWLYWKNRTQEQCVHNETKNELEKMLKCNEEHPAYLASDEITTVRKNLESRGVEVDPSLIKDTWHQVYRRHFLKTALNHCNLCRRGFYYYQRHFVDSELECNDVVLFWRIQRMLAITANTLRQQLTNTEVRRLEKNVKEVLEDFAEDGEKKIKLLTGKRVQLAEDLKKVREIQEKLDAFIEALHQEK
inactive: erlotinib 0.041 | [1] 0.081 | [2] 0.031 | [3] -0.021 | [4] 0.07 | [5] 0.01 | [6] 0.126 | [7] 0.027 | [8] -0.006 | [9] 0.078 | IRAK-1-4 Inhibitor I -0.008 | ibrutinib -0.009 | [10] -0.05 | ralimetinib 0.043 | [11] -0.201 | [13] 0.004 | pinometostat 0.03 | [14] -0.006 | [15] 0.1
active: [12] -0.375

MND1 (UniProt Q9BWT6)
UniProt Q9BWT6, sequence (Q9BWT6 whole entry, looked up): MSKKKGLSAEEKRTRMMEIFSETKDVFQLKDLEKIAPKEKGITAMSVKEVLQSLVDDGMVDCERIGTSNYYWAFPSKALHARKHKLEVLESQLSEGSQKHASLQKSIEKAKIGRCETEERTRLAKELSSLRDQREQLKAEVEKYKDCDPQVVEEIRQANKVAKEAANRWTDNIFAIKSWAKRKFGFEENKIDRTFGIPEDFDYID
inactive: erlotinib -0.068 | [1] 0.034 | [2] -0.003 | [3] -0.002 | [4] -0.011 | [5] 0.015 | [6] -0.019 | [7] 0.009 | [8] -0.081 | [9] -0.017 | IRAK-1-4 Inhibitor I -0.022 | ibrutinib 0.069 | [10] -0.053 | ralimetinib 0.052 | [11] 0.008 | [12] -0.182 | [13] 0.173 | pinometostat 0.076 | [14] 0.058 | [15] 0.043

NDUFB8 (UniProt O95169)
UniProt O95169, sequence (O95169 whole entry, looked up): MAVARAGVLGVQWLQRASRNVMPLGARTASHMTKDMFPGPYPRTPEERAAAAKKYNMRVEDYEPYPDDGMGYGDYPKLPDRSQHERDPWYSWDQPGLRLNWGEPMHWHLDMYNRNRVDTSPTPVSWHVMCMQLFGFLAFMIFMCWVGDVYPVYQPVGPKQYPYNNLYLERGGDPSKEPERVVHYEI
inactive: erlotinib -0.026 | [1] -0.047 | [2] 0.129 | [3] 0.005 | [4] 0.033 | [5] 0.087 | [6] -0.026 | [7] 0.07 | [8] -0.008 | [9] 0.06 | IRAK-1-4 Inhibitor I 0.001 | ibrutinib -0.01 | [10] -0.004 | ralimetinib -0.063 | [12] -0.042 | [13] 0.059 | pinometostat 0.003 | [14] 0.081 | [15] 0.103
active: [11] -0.36

NNT (UniProt Q13423)
UniProt Q13423, sequence (Q13423 whole entry, looked up): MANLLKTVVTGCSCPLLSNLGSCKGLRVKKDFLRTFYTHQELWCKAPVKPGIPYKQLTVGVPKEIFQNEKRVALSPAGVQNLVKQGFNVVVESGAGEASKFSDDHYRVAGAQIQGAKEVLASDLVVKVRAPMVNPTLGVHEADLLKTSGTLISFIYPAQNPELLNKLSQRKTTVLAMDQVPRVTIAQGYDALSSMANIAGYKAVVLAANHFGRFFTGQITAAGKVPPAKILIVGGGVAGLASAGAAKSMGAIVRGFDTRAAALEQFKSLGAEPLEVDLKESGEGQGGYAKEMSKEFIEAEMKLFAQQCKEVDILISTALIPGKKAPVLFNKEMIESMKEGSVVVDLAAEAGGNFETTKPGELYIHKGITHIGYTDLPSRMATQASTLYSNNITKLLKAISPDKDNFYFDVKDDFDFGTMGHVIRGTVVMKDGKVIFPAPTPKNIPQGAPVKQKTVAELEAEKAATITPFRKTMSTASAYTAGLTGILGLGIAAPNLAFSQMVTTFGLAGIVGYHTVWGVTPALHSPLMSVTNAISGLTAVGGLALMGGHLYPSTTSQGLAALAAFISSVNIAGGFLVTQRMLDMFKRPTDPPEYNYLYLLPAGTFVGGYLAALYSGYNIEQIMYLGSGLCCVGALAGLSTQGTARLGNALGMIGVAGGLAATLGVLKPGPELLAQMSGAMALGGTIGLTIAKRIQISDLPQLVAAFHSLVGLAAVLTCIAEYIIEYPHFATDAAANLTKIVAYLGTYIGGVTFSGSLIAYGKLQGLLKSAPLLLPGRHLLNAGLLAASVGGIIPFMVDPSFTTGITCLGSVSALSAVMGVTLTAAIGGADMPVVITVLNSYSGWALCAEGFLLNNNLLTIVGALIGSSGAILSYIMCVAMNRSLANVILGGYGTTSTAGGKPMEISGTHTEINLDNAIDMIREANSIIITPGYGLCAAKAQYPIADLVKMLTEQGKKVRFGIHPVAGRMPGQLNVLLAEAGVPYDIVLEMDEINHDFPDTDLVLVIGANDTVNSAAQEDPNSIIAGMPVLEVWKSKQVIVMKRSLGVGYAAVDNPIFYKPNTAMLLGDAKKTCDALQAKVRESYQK
inactive: erlotinib -0.008 | [1] 0.051 | [2] 0.089 | [3] -0.012 | [4] 0.044 | [5] 0.01 | [6] 0.005 | [7] -0.005 | [8] -0.001 | [9] 0.043 | IRAK-1-4 Inhibitor I 0.013 | ibrutinib -0.018 | [10] -0.016 | ralimetinib -0.099 | [11] -0.056 | [12] 0.016 | [13] -0.053 | pinometostat -0.029 | [14] -0.022 | [15] 0.037

MRPL46 (UniProt Q9H2W6)
inactive: erlotinib -0.025 | [1] -0.008 | [2] 0 | [3] 0.011 | [4] -0.054 | [5] -0.001 | [6] 0.046 | [7] 0.164 | [8] -0.031 | [9] -0.075 | IRAK-1-4 Inhibitor I -0.069 | ibrutinib -0.012 | [10] 0.077 | ralimetinib 0.029 | [11] -0.008 | [12] -0.073 | [13] 0.064 | pinometostat 0.03 | [14] -0.004 | [15] -0.026

NQO1 (UniProt P15559)
UniProt P15559, sequence (P15559 whole entry, looked up): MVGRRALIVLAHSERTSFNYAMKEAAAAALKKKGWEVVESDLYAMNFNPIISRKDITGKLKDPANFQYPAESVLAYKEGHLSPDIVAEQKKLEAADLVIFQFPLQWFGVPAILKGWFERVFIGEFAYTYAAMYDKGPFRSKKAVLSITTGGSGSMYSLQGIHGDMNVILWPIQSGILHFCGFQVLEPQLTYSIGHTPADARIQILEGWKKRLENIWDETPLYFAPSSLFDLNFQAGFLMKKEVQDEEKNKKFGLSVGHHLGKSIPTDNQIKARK
active: [7] 0.269
inactive: erlotinib -0.064 | [1] 0.037 | [2] 0.089 | [3] -0.002 | [4] -0.06 | [5] -0.005 | [6] -0.014 | [8] -0.015 | [9] 0.065 | IRAK-1-4 Inhibitor I 0.001 | ibrutinib -0.053 | [10] 0.044 | ralimetinib 0.001 | [11] -0.029 | [12] -0.035 | [13] -0.045 | pinometostat -0.02 | [14] -0.038 | [15] -0.01
